# Screening data from PubChem.
# Most compounds without a hit are left out; they make up all but 7.4% or so of the library.
# SMN2 splice enh: increases expression of the SMN2 splice variant; HEK293 SMN2-luciferase splicing reporter, luminescence, 30-36 h; Potency, µM (top dose mostly 46.1 µM), for the others: top-dose activity change, positive = activation, most hits filed as activators; 2.8% of 210,000 active; note: % of control where 0% means no effect; nearly all actives have a fitted effect of over 55% in size
#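 HEK293 cells carry an SMN2 minigene-luciferase reporter in which exon 7 inclusion puts luciferase in frame. Cells were seeded at 2000 cells/well, attached for 10-12 hours, then exposed to compounds for 30-36 hours at 37C before ONE-Glo luminescence.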
# ELG1 genotoxic: genotoxicity induction in ELG1-luciferase HEK293T cells | 1.3% of 330,000 active | Potency, µM (doses to about 46 µM), without a hit: at the highest dose activity change, positive = activation, actives largely listed as activators | HEK293T ELG1-luciferase reporter, luminescence, 16 h; note: % of control where 0% means no effect; nearly all actives have a fitted effect of over 60% in size
#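 Cells (2,000/well) expressing the ELG1-luciferase fusion are dosed by pin tool and kept 16 hr at 37 °C, 5% CO2. Signal comes from ONE-Glo luciferase reagent after 30 min at room temperature.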
# Rab9 prom act: Rab9 promoter activation. Huh7 Rab9 promoter-luciferase reporter, luminescence, 24 h. Potency, µM (top dose mostly 9.22 µM), without a hit: at the top dose activation, negative = inhibition, hits mostly activators. 2.8% of 320,000 active. AID 485297; note: % of control where 0% means no effect; nearly all actives have a fitted effect of over 60% in size
#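 Luminescence from Amplite-detected luciferase (10 minutes, ambient) reports Rab9 promoter activation. Before that, stable Rab9-luciferase Huh7 cells (1500/well, reduced-serum OP-MEM I plus 10% FBS) were exposed to compound for 24 hours at 37C.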
# NPC1 prom act: NPC1 promoter activation; 2.4% of 320,000 active; Potency, µM (top dose mostly 9.22 µM), for the others: at the highest dose activation, usual class: activators; Huh7 NPC1 promoter luciferase reporter, 24 h; AID 485313; note: % of control where 0% means no effect; nearly all actives have a fitted effect of over 60% in size
#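 Luminescence read-out of NPC1 promoter-driven luciferase in stably transfected Huh7 cells; compounds delivered in DMSO and left 24 h at 37C, 5% CO2, qHTS titration format.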
# FLuc modulator: firefly luciferase modulation, counter-screen for miR-21 project; P08659; Potency, µM (titrated, usually from 57.5 µM), without a hit: top-dose activity change, negative = inhibition, actives largely listed as inhibitors; purified FLuc, Km substrates, luminescence inhibition; 6.9% of 360,000 active;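 note: plate controls were vehicle for no effect and reference inhibitor for full effect; nearly all actives have a fitted effect of over 55% in size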
# Target sequence (P08659 whole entry, looked up): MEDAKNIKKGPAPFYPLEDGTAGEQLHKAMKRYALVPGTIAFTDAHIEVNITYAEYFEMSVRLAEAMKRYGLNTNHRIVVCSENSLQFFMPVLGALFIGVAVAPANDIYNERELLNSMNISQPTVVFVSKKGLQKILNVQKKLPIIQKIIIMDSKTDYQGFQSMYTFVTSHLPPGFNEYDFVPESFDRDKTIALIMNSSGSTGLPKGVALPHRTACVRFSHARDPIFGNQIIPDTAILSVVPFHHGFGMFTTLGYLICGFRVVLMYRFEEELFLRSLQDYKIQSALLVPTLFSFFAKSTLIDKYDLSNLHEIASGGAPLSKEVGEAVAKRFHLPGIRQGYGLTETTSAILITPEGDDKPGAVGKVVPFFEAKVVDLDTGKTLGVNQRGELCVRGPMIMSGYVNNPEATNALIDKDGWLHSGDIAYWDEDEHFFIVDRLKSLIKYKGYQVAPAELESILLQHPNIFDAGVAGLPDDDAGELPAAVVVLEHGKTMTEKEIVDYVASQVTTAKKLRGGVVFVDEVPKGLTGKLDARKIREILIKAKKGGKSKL
#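 Biochemical qHTS of compounds, final roughly 60 µM downward over six points, against 10 nM purified firefly luciferase using Km concentrations of substrates (10 uM D-luciferin, 10 uM ATP) in Tris acetate pH 7.5 buffer; luminescence output.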
# An asterisk follows results filed as active; ? = inconclusive; nt = no result shown; [ ] = another dose, or the depositor's remark. Calls come from the whole dose curve; as a rule, active = well fitted curve in the direction sought with a large enough effect; inconclusive = small, poorly fitted or top-dose-only effect, or another doubt; inactive = no such curve, though single readings can be large; an effect the other way counts as inactive or inconclusive. Potency is the fitted concentration of half-maximal effect.
SMILES,SMN2 splice enh,ELG1 genotoxic,Rab9 prom act,NPC1 prom act,FLuc modulator
Cc1ccc(OCc2ccc(C(=O)N3CCCC3)o2)c([N+](=O)[O-])c1,nt,15%,18%,20%,?
O=C(Cc1ccc(Cl)cc1)Nc1ccc2oc(-c3ccccc3)nc2c1,-4%,nt,nt,nt,0%
Cc1ccc(-c2ccc(SCC(=O)NC3CCCCC3)nn2)cc1,nt,10%,28%,?,2.7µM*
COc1ccc(C(=O)NC(=S)Nc2ccc(CN3CCOCC3)cc2)cc1Br,nt,-10%,-9%,2%,-5%
Cc1nc(C)c(-c2csc(Nc3ncccc3C)n2)s1,nt,?,1.3µM*,2.5µM*,6.7µM*
Cc1noc(C)c1-c1ccc2ncnc(NC3CC3)c2c1,7.9µM*,nt,nt,nt,nt
O=c1c2cc([N+](=O)[O-])cc([N+](=O)[O-])c2[nH]n1-c1ccccc1,nt,-6%,1%,-5%,11µM*
Cc1nc2oc3ccccc3c(=O)c2cc1C(=O)O,nt,8%,-2%[1.84 µM],2%,-15%
Cc1cc(C)c(NC(=O)COC(=O)c2ccncc2)c(C)c1,nt,-1%,nt,nt,nt
O=C1CCCC(O)=C1N=Nc1ccc2c(c1)OCO2,16µM*,16µM*,3.2µM*,?,9.5µM*
COc1ccc(S(=O)(=O)NCC(c2ccc(N(C)C)cc2)N2CCCC2)cc1F (stereo not given),nt,nt,nt,nt,-1%
O=C(CCOc1ccccc1)Nc1nnc(-c2ccc3c(c2)OCCO3)o1,-24%,-6%,10%,6%,11µM*
O=C(Nc1ccc2c(c1)CCC2)c1ccc(F)cc1,2.2µM*,1.6µM*,0.45µM*,0.71µM*,1.1µM*
COc1ccccc1C(=O)Nc1ccc2c(c1)nc1n2CCSC1,22µM*,?,1.8µM*,?,3µM*
Cc1ccc(C(=O)OCC(=O)c2cc(C)n(CC3CCCO3)c2C)cc1 (stereo not given),-2%,?,2.2µM*,2.2µM*,4.3µM*
COc1ccc(C(=O)N2CCc3ccc(NC(=O)c4ccccn4)cc3C2)cc1F,nt,-16%,27%,?,21µM*
CCOc1ccc(NC(=O)CSc2ncc3c(n2)-c2ccc(Cl)cc2N(Cc2ccccc2)S3(=O)=O)cc1,nt,nt,nt,nt,2%
COC(=O)c1ccc(C(=O)Nc2ccc(F)cc2)cc1,nt,14%,?,2.5µM*,12µM*
C=CCN(C(=O)c1csnn1)C(C(=O)NC1CCCC1)c1ccccc1 (stereo not given),nt,-6%,0%,-2%,2%
Cc1ccc(C(=O)NCC(=O)Nc2ccc3c(c2)OCCO3)cc1,nt,1%,12%,-4%,-5%
O=C(Nn1cnnc1)c1cc2c(s1)CCCCC2,?,?,18%,15%,6.7µM*
Cc1ccccc1NC(=O)CSc1nc(=O)n(CCN2CCOCC2)c2c1CCC2,nt,nt,nt,nt,5%
Cc1ccc(-n2nc3ccc(NC(=O)C(C)C)cc3n2)cc1,2.2µM*,1.2µM*,0.35µM*,0.35µM*,0.95µM*
CCCC(CCC)C(=O)Nc1cccc(-c2nc3cccnc3s2)c1,nt,nt,nt,nt,0%
Fc1ccc(-c2noc3ncnc(Nc4ccc(F)cc4F)c23)cc1,nt,nt,nt,nt,2%
SMILES,SMN2 splice enh,ELG1 genotoxic,Rab9 prom act,NPC1 prom act,FLuc modulator
COc1ccc(Cl)cc1NC(=O)CSc1nnc(Cc2ccc(C)cc2)c(=O)[nH]1,nt,-11%,2%,1%,1%
Cc1cc(O)c(C(c2ccc(F)cc2)N2CCN(c3ccccc3)CC2)c(=O)n1Cc1ccco1 (stereo not given),nt,nt,nt,nt,-1%
COc1ccc(NC(=O)Cn2cc(C(=O)C3CCCCC3)c3ccccc32)cc1,-26%,nt,nt,nt,3%
CS(=O)(=O)N1CCc2cc(C(=O)OCC(=O)c3ccccc3)ccc21,-4%,13µM*,3.5µM*,3.2µM*,4.8µM*
CCCSc1nnc(-c2c[nH]c3ccccc23)n1C,-20%,?,24%,22%,15µM*
c1cc(CNc2ccc3c(c2)OCCO3)ccn1,11%,18µM*,1%,0%,?
Cc1ccc2c(c1)cc1c(=O)[nH]ncn12,-5%,?,?,?,21µM*
O=S(=O)(Nc1nc2ccccc2nc1-[n+]1cccc(N=C([O-])c2ccccc2Cl)c1)c1ccccc1,nt,-3%,1%,-2%,1%
O=C(c1ccc2c(c1)N(Cc1cccc(Cl)c1)C(=O)c1ccccc1S2(=O)=O)N1CCc2ccccc21,nt,nt,nt,nt,-6%
Cc1cc(C(=O)COC(=O)c2n[nH]c3ccccc23)c(C)n1C,2.8µM*,1.2µM*,0.5µM*,2.8µM*,1.3µM*
Cc1ccnc(NC(=O)CCC(=O)N(CC(=O)NC2CCCCC2)Cc2cccs2)c1,-5%,-6%,-4%,-1%,-6%
Cc1ccc(CNC(=O)c2sc3nc4n(c(=O)c3c2C)CCCC4)cc1,nt,nt,nt,nt,-11%
CC(C)(C)NC(=O)c1nc2ccccc2s1,-12%,5%,4%,17%,-26%
Cc1ccccc1N1CCN(C2CCCN(C(=O)c3ccnn3C)C2)CC1 (stereo not given),nt,-5%,-1%,-2%,0%
NNC(=O)CNC(=O)c1ccccc1F,10%,0%,-5%,-2%,-4%
COc1ccc2c(c1)[N+](=O)C(/C(C)=N/NC(N)=S)=C(C)[N+]2=O,-1%[9.22 µM],nt,nt,nt,nt
CCNC(=O)/C=C/c1ccccc1[N+](=O)[O-],9%,-4%,-2%,-2%,0%
COc1ccc(-n2c(=O)c3c4c(sc3n(Cc3ccc(F)cc3)c2=O)CN(C(C)=O)CC4)c(OC)c1,-1%,nt,nt,nt,-5%
O=C(COc1ccccc1C(=O)N/N=C\c1ccc(O)c(O)c1)N/N=C/c1ccc(O)c(O)c1,?,0%,-9%,-5%,6.7µM*
CN(C)S(=O)(=O)c1ccc(SCC(=O)N2CC(=O)Nc3ccccc32)nc1,nt,-1%,2%,1%,-2%
COc1ccc(NC(=O)Nc2ccc3c(c2)CCC3)cc1OC,13%,8%,18%,9%,-5%
COc1ccc(S(=O)(=O)N/N=C(/C)c2ccco2)cc1,nt,?,2.5µM*,?,17µM*
COc1cc(C(=O)Nc2ccc3c(c2)nc(C)n3C)cc(OC)c1OC,nt,?,-18%,-27%,21µM*
CCCC(=O)OC1=CN(Cc2ccccc2)S(=O)(=O)c2ccccc21,nt,nt,nt,nt,0%
CCc1ccccc1Nc1ncnc2c1cnn2-c1ccc(Cl)cc1,nt,nt,nt,nt,12µM*
Cc1ccc2nc(N3C(=O)C(O)=C(C(=O)c4ccc(C)o4)C3c3ccc(O)cc3)sc2c1 (stereo not given),nt,-2%,0%,-10%,1%
C/C(=N\NC(=O)c1cc(C)[nH]n1)c1cccs1,11µM*,?,0.32µM*,1.1µM*,12µM*
O=C1c2ccccc2C(=O)N1CCSC(=S)N1CCOCC1,?,?,?,?,12µM*
C=Cc1ccc(Cn2c(=O)n(CCCOC)c(=O)c3sccc32)cc1,nt,2%,2%,-1%,-4%
COc1cccc2c1OCC/C2=N\NC(=O)COc1ccc(C)cc1,30%,7%,1%,-1%,15µM*
